# Measured values as given in PubChem BioAssay AID2073 (Sanford-Burnham Center for Chemical Genomics, 2009).
# The whole screen tested about 290,000 compounds, of which about 570 (0.2%) were called active. Inconclusive results (about 1%) are left out. No stated cut-off is given here; in the data, active means inhibition mostly above about 51% (no sharp cut-off); inconclusive means no clear call, values can overlap the other calls; inactive means mostly below about 53%. The full list was thinned out, with actives kept by preference.
# Molecular target: Voltage-dependent N-type calcium channel subunit alpha-1B (Homo sapiens) (UniProt Q00975)
# Sequence (Q00975 whole entry, looked up): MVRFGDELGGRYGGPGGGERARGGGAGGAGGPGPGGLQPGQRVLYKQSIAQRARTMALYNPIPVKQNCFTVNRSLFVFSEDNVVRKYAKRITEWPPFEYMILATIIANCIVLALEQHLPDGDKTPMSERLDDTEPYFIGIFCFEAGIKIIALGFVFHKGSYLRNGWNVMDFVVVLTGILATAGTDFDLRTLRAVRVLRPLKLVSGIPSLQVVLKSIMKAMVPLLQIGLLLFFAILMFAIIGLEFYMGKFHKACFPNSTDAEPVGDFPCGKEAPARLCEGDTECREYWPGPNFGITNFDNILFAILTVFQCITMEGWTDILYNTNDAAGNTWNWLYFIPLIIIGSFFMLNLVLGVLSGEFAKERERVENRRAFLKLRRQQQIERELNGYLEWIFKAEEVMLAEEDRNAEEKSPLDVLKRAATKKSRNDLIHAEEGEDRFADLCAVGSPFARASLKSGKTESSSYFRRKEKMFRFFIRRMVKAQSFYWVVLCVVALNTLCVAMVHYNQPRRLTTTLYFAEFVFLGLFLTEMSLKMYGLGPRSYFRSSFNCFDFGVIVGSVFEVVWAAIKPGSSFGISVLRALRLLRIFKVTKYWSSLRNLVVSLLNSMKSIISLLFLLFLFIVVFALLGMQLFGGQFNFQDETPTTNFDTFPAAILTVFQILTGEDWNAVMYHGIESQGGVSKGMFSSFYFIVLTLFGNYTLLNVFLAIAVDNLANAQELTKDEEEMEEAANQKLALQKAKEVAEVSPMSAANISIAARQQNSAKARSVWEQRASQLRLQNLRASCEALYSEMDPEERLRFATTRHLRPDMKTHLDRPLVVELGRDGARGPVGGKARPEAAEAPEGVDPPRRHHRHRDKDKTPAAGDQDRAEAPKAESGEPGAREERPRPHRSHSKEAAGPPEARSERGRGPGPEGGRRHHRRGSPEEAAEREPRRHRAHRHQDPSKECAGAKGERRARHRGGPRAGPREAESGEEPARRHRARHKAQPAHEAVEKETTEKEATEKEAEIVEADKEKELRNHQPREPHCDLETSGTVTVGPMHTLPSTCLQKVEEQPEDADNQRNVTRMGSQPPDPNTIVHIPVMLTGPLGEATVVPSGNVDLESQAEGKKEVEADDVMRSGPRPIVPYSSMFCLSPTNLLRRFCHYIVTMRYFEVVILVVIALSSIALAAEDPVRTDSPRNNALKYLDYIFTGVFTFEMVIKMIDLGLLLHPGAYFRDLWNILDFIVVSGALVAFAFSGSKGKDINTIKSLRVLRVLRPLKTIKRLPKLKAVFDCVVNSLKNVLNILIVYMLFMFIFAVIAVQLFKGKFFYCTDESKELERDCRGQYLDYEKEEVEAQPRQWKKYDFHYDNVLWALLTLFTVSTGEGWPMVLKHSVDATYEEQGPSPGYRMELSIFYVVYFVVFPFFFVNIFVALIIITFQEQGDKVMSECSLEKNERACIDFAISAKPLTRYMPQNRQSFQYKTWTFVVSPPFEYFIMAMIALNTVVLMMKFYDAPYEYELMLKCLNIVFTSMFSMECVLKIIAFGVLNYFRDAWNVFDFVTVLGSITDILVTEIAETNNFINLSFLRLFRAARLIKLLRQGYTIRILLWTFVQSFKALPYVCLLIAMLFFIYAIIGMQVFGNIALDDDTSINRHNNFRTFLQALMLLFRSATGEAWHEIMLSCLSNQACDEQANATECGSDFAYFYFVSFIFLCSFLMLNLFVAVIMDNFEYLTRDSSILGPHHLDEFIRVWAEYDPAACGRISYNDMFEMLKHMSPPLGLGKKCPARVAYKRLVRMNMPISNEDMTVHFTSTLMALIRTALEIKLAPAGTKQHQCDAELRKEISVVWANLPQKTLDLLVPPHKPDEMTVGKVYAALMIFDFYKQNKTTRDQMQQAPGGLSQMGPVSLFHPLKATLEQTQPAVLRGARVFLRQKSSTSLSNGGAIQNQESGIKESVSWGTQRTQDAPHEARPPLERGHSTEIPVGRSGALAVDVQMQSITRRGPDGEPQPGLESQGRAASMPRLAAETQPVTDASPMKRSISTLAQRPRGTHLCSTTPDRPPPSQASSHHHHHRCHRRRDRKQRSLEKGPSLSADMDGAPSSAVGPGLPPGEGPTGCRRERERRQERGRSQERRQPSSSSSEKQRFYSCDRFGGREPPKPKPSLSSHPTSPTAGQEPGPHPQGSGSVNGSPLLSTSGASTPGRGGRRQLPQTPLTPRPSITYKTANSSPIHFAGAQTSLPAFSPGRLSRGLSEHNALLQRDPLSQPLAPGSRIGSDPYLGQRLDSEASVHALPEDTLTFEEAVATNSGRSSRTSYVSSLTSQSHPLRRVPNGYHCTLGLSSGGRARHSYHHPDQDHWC
# Experiment: inhibitors of Mint1-CaV2.2 protein interaction, biochemical, HTRF (AID 2073)
# Conditions: at 20 µM, stronger effect = higher value
# [1] = measured here: average of repeat tests
SMILES,inhibition,inhibition [1] [%]
O=C(O)C(Cc1c[nH]c2ccccc12)NS(=O)(=O)c1ccc(Br)cc1 (stereo not drawn),-0.4% (inactive),
Cc1ccc(Nc2nc(-c3ccc(S(=O)(=O)N4CCCC4)cc3)cs2)cc1C,36.3% (inactive),
CCc1ccccc1NC(=O)COc1ccc(N2CC(C(N)=O)CC2=O)cc1 (stereo not drawn),11.4% (inactive),
COc1ccccc1N1CSC2=C(C#N)C(c3ccc(SC)cc3)CC(=O)N2C1 (stereo not drawn),81.5% (active),
Nc1nonc1-n1nnc(C(=O)N/N=C/c2ccc(F)cc2)c1-c1cccs1,4.3% (inactive),
N=C1S/C(=C\c2ccc(-c3ccccc3C(=O)O)o2)C(=O)N1c1ccc2c(c1)OCO2,17.7% (inactive),
O=C(N/N=C/c1sc(N2CCOCC2)nc1-c1ccccc1)c1cccc(S(=O)(=O)N2CCCC2)c1,51.1% (active),
COC(=O)c1ccc(NC(=O)CCn2cccc2)cc1,3.2% (inactive),
O=C(COC(=O)c1ccc(NS(=O)(=O)c2cccs2)cc1)NCc1ccco1,59.4% (active),
O=C(NCc1ccc(Cl)cc1)c1nccnc1CO,11.8% (inactive),
CNC(=S)NNC(=O)c1c(C)nc2cc(C)ccn12,0.7% (inactive),
CC(C)c1ccc(C2NC(=S)NC3=C2C(=O)CC(C)(C)C3)cc1 (stereo not drawn),-9.1% (inactive),
CC(=O)CN1C(=O)NC(c2ccccc2)(c2ccccc2)C1=O,12.2% (inactive),
Cc1cccc(/C=N/NC(=O)NC2CCCCC2)c1,-3.7% (inactive),
O=C(COc1ccccc1Cl)c1ccc[nH]1,53.6% (active),
CSCCC(NC(=O)OC(C)(C)C)C(=O)NC(C(=O)NC(CC(C)C)C(N)=O)C(C)C (stereo not drawn),15.6% (inactive),
COC(=O)C1CCCN1S(=O)(=O)c1ccccc1NC(=O)c1cc(OC)c(OC)c(OC)c1 (stereo not drawn),12.9% (inactive),
O=C(CSc1nnc(SCc2ccc(Cl)cc2)s1)N/N=C/c1c[nH]c2ccccc12,50.2% (inactive),42.7
COc1ccc(CCNC(=O)C(CC(C)C)NC(N)=O)cc1 (stereo not drawn),4.9% (inactive),
O=C(O)CSC(C(=O)Nc1ccc(Br)cc1)c1ccc(Cl)cc1 (stereo not drawn),9.9% (inactive),
CCOC(=O)C1=C(O)c2ccccc2C(=O)/C1=C\c1ccc(CC)cc1,54.8% (active),
Cc1cc(C)cc(NC(=O)CCC(=O)N2CCSc3ccccc32)c1,-4.1% (inactive),
COC(=O)Nc1nc2ccc(-c3n[nH]c(=O)c4ccccc34)cc2[nH]1,-0.4% (inactive),
CSc1nc(N2CCN(c3ccccc3)CC2)cc(N2CCN(c3ccccc3)CC2)n1,18.7% (inactive),

SMILES,inhibition,inhibition [1] [%]
COc1ccc(CNC(=O)COc2cc(=O)n(C)c3ccccc23)cc1,13.2% (inactive),
COCCNC(=O)c1cccc(Nc2nc(-c3ccccc3)c3cc(Cl)ccc3n2)c1,54.5% (active),
Cc1nc(C(C)N(C)Cc2nc(Cc3ccccc3F)no2)c(C)s1 (stereo not drawn),-15.7% (inactive),
O=C(NCCN1CCOCC1)/C(=C\c1ccccc1Cl)NC(=O)c1ccccc1,9.8% (inactive),
COc1ccc(NC(=O)c2cc3c(CO)cnc(C)c3oc2=Nc2cccc(F)c2)c(OC)c1,11.2% (inactive),
COc1ccc(N2C(=O)N(Cc3ccccc3F)c3ccccc3S2(=O)=O)cc1,-1.5% (inactive),
O=C1N=C(N2CCN(c3ccccc3)CC2)S/C1=C\c1ccco1,37.7% (inactive),
COc1ccc2c(n1)Sc1nc3ccccc3nc1N2,78.9% (active),
CN1CCN(c2c(F)cc3c(=O)c(C(=O)O)cn4c3c2OCN4C)CC1,33.2% (inactive),
CN(CCN1CCc2ccccc2C1)Cc1nc(-c2ccc3c(c2)OCO3)no1,2.5% (inactive),
CCc1ccc(CN2CCC(n3nccc3NC(=O)c3ccc4c(c3)OCO4)CC2)cc1,2.8% (inactive),
O=C(OCc1cc(=O)n2c(n1)sc1ccccc12)c1ccc(O)cc1,30.3% (inactive),
COCCn1c(=NC(=O)c2cc(Cl)sc2Cl)sc2cc(S(N)(=O)=O)ccc21,38.7% (inactive),
CCCc1[nH]c(=O)c(C#N)c2c1COC(C)(C)C2,-5.3% (inactive),
CC1=C(C(=O)O)N2C(=O)[C@@H](NC(=O)[C@H](N)c3ccccc3)[C@H]2SC1,-20.5% (inactive),
Cc1ccc(C)c(NC(=O)CSc2nc3ccc(N4C(=O)c5ccccc5C4=O)cc3s2)c1,-0.7% (inactive),
Cc1nc(C)c(C(=O)Nc2ncc([N+](=O)[O-])s2)o1,33.7% (inactive),
CCn1cc(CN2CCCC(C(=O)c3ccc(-c4ccccc4)c(F)c3)C2)cn1 (stereo not drawn),6.5% (inactive),
O=C(c1ccco1)C(O)c1ccco1 (stereo not drawn),16.7% (inactive),
CCC(C(=O)N1CCOCC1)n1nc(C)c2sc3ccccc3c2c1=O (stereo not drawn),12.1% (inactive),
CCN(C(=O)COC(=O)c1c(C)nn(-c2ccccc2)c1C)C1CCS(=O)(=O)C1 (stereo not drawn),6.4% (inactive),
CCN(CC)S(=O)(=O)c1cc(C(=O)OCC(=O)Nc2cccc(Br)c2)ccc1F,-2.8% (inactive),
Cc1ccc2[nH]c(=O)c(CNC(C)C)cc2c1,15.1% (inactive),
Nc1ccc2nc(-c3cc(Cl)c(N)c(Cl)c3)[nH]c2c1,39.9% (inactive),

SMILES,inhibition,inhibition [1] [%]
Cc1ccc2c(c1)C1C=CCC1C(C(=O)O)N2 (stereo not drawn),39.2% (inactive),
CCc1ccc(C(=O)NNc2ccc(Cl)cc2)cc1,-10.8% (inactive),
Fc1ccc(N=Cc2ccc[nH]2)cc1,-9.3% (inactive),
CCn1c(SCC(=O)Nc2cc(C)on2)nnc1-c1ccc(S(=O)(=O)N2CCCC2)cc1,0.3% (inactive),
O=C(CC1(O)C(=O)N(C/C=C/c2ccccc2)c2ccccc21)c1ccccn1 (stereo not drawn),0% (inactive),
CC1=CC(C)(C)N(C)C(=O)N1c1ccc(Cl)cc1,-2.6% (inactive),
O=S(=O)(c1ccc(Cl)cc1)N1CCCCCC1,13.9% (inactive),
COc1ccc(C2(C)NC(=O)N(CC(=O)Nc3ccc(S(=O)(=O)N4CCCC4)cc3)C2=O)cc1 (stereo not drawn),4.9% (inactive),
CC(=O)Nc1ccc(C(=O)/C=C/c2ccco2)cc1,30.9% (inactive),
O=[N+]([O-])c1ccc(Cl)c2c1C1C=CCC1C(c1ccccn1)N2 (stereo not drawn),79.5% (active),
CCn1c(O)c(/C=C/C=C/C=Nc2ccccc2)sc1=S,1.5% (inactive),
COc1cccc(C(=O)NC2CC3CCCC(C2)N3CC(=O)Nc2ccccc2)c1 (stereo not drawn),55% (active),
CCn1c(SCC(=O)NC2CCCCC2)nnc1C(C)NC(=O)c1ccccc1F (stereo not drawn),8.6% (inactive),
CCOC(=O)C1(Cc2ccccc2C)CCCN(C(=O)c2ccoc2)C1 (stereo not drawn),14.3% (inactive),
CCn1ncc(-c2ccnc3cc(C(=O)O)nn23)c1C,67.9% (active),
COC(=O)C1C(=O)NC(SC)=C(C#N)C1c1ccccc1 (stereo not drawn),-20.5% (inactive),
O=C(Nc1ccc2c(c1)nc1n2CCN(C2CCCCC2)C1)NC1CCCCC1,11.3% (inactive),
O=C(Nc1ccc(Cl)cc1)Nc1nnc(-c2ccncc2)s1,14.4% (inactive),
CCCCCCc1nc(C(N)=O)c2[nH]c(=O)n(-c3ccccc3F)c2n1,10.4% (inactive),
COc1cc(Cl)c(C)cc1NC(=O)c1ccc2c(SCC(=O)O)c3c(nc2c1)CCCC3,53.2% (active),
Cc1nc2cc(NC(=O)N3CCN(c4ccccn4)CC3)ccc2o1,0% (inactive),
N/C(Cc1ccc(Cl)cc1Cl)=N\OC(=O)c1ccc(Br)o1,7.7% (inactive),
Cc1nc2sc(C(c3cccc(F)c3)N3CCN(C(=O)c4ccco4)CC3)c(O)n2n1 (stereo not drawn),3.9% (inactive),
O=C(/C=C/c1ccco1)Nc1nc(-c2ccccn2)cs1,54.1% (active),

SMILES,inhibition,inhibition [1] [%]
NS(=O)(=O)c1ccc(N=Nc2c(O)ccc3ccccc23)cc1,64.4% (active),
O=C(COC(=O)/C=C/c1ccco1)NCc1ccco1,53.7% (active),
COc1ccc(CNC(=O)Cc2cn(C)c3ccccc23)c(OC)c1,5.9% (inactive),
O=C(OCc1cc(=O)n2c(n1)sc1ccccc12)c1cccc(O)c1,19.1% (inactive),
CN1CCN(c2c(F)cc3c(=O)c(C(=O)O)cn4c3c2SCC4)CC1,53.3% (active),
O=C(COC(=O)c1cccs1)NCc1ccco1,-0.7% (inactive),
COc1ccc(N2CCN(C(=O)c3ccc4c(=O)n5c(nc4c3)CCCCC5)CC2)cc1,-6.5% (inactive),
CC1CCN(C(=O)CCc2ccc(S(=O)(=O)NC(C)C)cc2)CC1,28.5% (inactive),
CCN(CC)S(=O)(=O)c1ccc(C(=O)Nc2ccc3c(c2)OCO3)cc1,9.9% (inactive),
CC(C)(C)SCCNC(=O)CN1C(=O)c2cccc3cccc1c23,35.7% (inactive),
Cc1ccc(NC(=O)Nc2nnc(-c3ccncc3)s2)cc1C,76.4% (active),
COc1ccc(OC)c(C2CC(=O)N3CN(c4cccc(Cl)c4)CSC3=C2C#N)c1 (stereo not drawn),37.5% (inactive),
CC1CN(C(=O)CCCN2C(=O)c3ccccc3C2=O)CC(C)O1 (stereo not drawn),-7.3% (inactive),
COc1ccc(C2N(C(=O)c3ccccc3)CCN2C(=O)c2ccc(C)cc2)cc1 (stereo not drawn),-6.5% (inactive),
C(=C\c1nc2ccccc2[nH]1)/c1ccccc1,5.8% (inactive),
COc1ccc(-c2nnc(SCC(=O)NCCc3ccccc3)o2)cc1,2.1% (inactive),
CCn1c(C)c(CS(=O)(=O)c2ccccc2)[nH]c1=O,73.9% (active),
COc1ccc(CNC(=O)Cn2nc([N+](=O)[O-])c(Br)c2C)cc1,2.9% (inactive),
O=C(Nc1ccc2c(c1)OCCO2)c1cccc(Br)c1,-4.4% (inactive),
CCOc1cc(C(=O)O)cc(Cl)c1OC,0.7% (inactive),
CC(C)N(C(=O)Nc1ccc2nsnc2c1)C(C)C,60.7% (active),
CCCCNc1nc2ccccc2nc1Cl,4.6% (inactive),
O=C(Nc1ccc(Cl)cc1)N1CCOC12CCCCC2,-2.6% (inactive),
O=C(N/N=C\C=C\c1ccco1)c1cc(-c2ccc3ccccc3c2)n[nH]1,80.2% (inactive),9.6
